Test results as given in PubChem BioAssay (NCI).
This is part of a sample that, as a whole, favours compounds with a hit. Of some 83,000 tested, about 20% had one in any assay.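 Compound tested at a single concentration for 48 hours in 96-well plates; a percent growth value below 10 was scored as active.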 Active and inactive are the calls of the source.

Tests used:
Test in all cases: NCI-60 one-dose screen, 48 h (100 = growth as untreated, 0 = no growth, -100 = all killed)
Conditions in all cases: 10 µM unless noted
[1] = tested on: HT29 colon
[2] = tested on: SNB-75 CNS
[3] = tested on: SNB-19 CNS
[4] = tested on: U251 CNS
[5] = tested on: PC-3 prostate
[6] = tested on: SK-MEL-5 melanoma
[7] = tested on: UACC-62 melanoma
[8] = tested on: LOX IMVI melanoma
[9] = tested on: SK-MEL-28 melanoma
[10] = tested on: SK-MEL-2 melanoma
[11] = tested on: EKVX NSCLC
[12] = tested on: SN12C renal
[13] = tested on: UO-31 renal
[14] = tested on: TK-10 renal
[15] = tested on: ACHN renal
[16] = tested on: CAKI-1 renal
[17] = tested on: CCRF-CEM leukemia
[18] = tested on: MOLT-4 leukemia
[19] = tested on: SR leukemia
[20] = tested on: A498 renal

Measured: growth

Nc1ccc2c(c1)/C(=N/O)c1cc([N+](=O)[O-])ccc1-2
active: [19] 9.6%
inactive: [1] 88.7% | [2] 64.1% | [3] 81.4% | [4] 66.7% | [5] 45.3% | [6] 80.9% | [7] 73.1% | [8] 64.6% | [9] 102% | [10] 96.9% | [11] 85.9% | [12] 86.2% | [13] 21.7% | [14] 57.6% | [15] 58.7% | [16] 46.6% | [17] 25% | [18] 25.6%

C/C(=N/N=C(N)N)c1ccc(N)cc1
inactive: [1] 103% | [2] 102% | [3] 96.3% | [4] 99.3% | [5] 92.1% | [6] 107% | [7] 105% | [8] 96.6% | [9] 110% | [10] 154% | [11] 119% | [12] 95.9% | [13] 69.8% | [14] 104% | [15] 102% | [16] 38% | [20] 103% | [17] 124% | [19] 49.3%

NC(N)=N/N=C(/c1ccccc1)c1ccc(Cl)cc1
inactive: [1] 25.6% | [2] 56.1% | [3] 63.8% | [4] 70.8% | [5] 72.8% | [6] 56.8% | [7] 74.4% | [8] 74.4% | [9] 53.9% | [10] 118% | [11] 60.6% | [12] 68.9% | [13] 95.4% | [14] 94.1% | [15] 104% | [20] 56.5% | [17] 125% | [18] 125% | [19] 50.3%

O=C(CSCC(=O)N/N=C/c1ccccc1O)N/N=C\c1ccccc1O
inactive: [1] 42.7% | [2] 36.8% | [3] 31.2% | [4] 26.8% | [5] 25% | [6] 24% | [7] 11.2% | [8] 12.4% | [9] 40.4% | [10] 16.7% | [11] 44.8% | [12] 29% | [14] 24.4% | [15] 11.9% | [16] 11.4% | [20] 99.1%
active: [13] 7.47% | [17] 3.39% | [19] 3.96%

C=C(C)[C@H]1CC/C(C)=C/CC[C@]2(C)O[C@H]2CC/C(C=O)=C\C1O (some centres undefined)
inactive: [1] 98.2% | [2] 106% | [3] 112% | [4] 103% | [5] 122% | [6] 94.8% | [7] 106% | [8] 98.1% | [9] 115% | [10] 1410% | [11] 103% | [12] 101% | [13] 58.1% | [14] 106% | [15] 99% | [20] 143% | [17] 137% | [18] 142% | [19] 120%

O=C(O)C(=O)O
inactive: [1] 109% | [2] 67.4% | [3] 91.7% | [4] 90% | [5] 110% | [6] 99.5% | [7] 98.7% | [8] 92.9% | [9] 99.5% | [10] 88.3% | [11] 103% | [12] 106% | [13] 100% | [14] 93.3% | [15] 91.9% | [16] 99.2% | [20] 92.9% | [17] 102% | [18] 138% | [19] 136%

Cc1cc(O)c2c(c1)C[C@H]1[C@@H]3CC[C@H]4CC(=O)CC[C@]4(C)[C@H]3CC(=O)[C@]21C
inactive: [1] 67.6% | [2] 98.4% | [3] 94.5% | [4] 81.6% | [5] 80.9% | [6] 73.3% | [7] 57.4% | [8] 85.1% | [9] 101% | [10] 83.3% | [11] 49.8% | [12] 81.3% | [13] 113% | [14] 92.5% | [15] 94.7% | [16] 83.9% | [20] 103% | [17] 58.8% | [18] 53.7% | [19] 59.2%

S=C(Nc1ccc(C2=NCCN2)cc1)Nc1ccc(C2=NCCN2)cc1
inactive: [1] 101% | [2] 110% | [3] 105% | [4] 97.9% | [5] 100% | [6] 96.6% | [7] 107% | [8] 96.7% | [9] 110% | [10] 111% | [11] 91.9% | [12] 98.9% | [13] 83.4% | [14] 100% | [15] 99.2% | [16] 93.9% | [20] 101% | [17] 104% | [18] 93.6% | [19] 90.4%

Cn1cnc([N+](=O)[O-])c1S(=O)(=O)Oc1ccc(Cl)cc1
inactive: [2] 103% | [3] 102% | [4] 85.4% | [5] 90.8% | [6] 95.4% | [7] 78.7% | [8] 45.2% | [9] 97.4% | [10] 90.6% | [11] 102% | [12] 94.5% | [14] 96.1% | [19] 25.3%
active: [1] -36.9% | [13] -82% | [15] -70.8% | [16] -65.1% | [17] -49.8% | [18] -0.321%

CC/C(=C\c1ccc(N(C)C)cc1)c1nc2ccccc2c(=O)[nH]1
active: [10] -13.9%
inactive: [1] 81.7% | [2] 88.3% | [3] 102% | [4] 86.3% | [5] 107% | [6] 97.4% | [7] 84.1% | [8] 94.2% | [9] 152% | [11] 93% | [12] 106% | [13] 108% | [14] 51.1% | [15] 93.4% | [20] 118% | [17] 110% | [18] 140% | [19] 77.4%

O=C1Nc2ccccc2C12Nc1cc(Cl)ccc1S2 (centres undefined)
inactive: [1] 95.4% | [2] 59.8% | [3] 94% | [4] 98.5% | [5] 44.5% | [6] 81.7% | [7] 80.9% | [8] 86.3% | [9] 138% | [10] 130% | [11] 74% | [12] 94.7% | [13] 69.6% | [14] 141% | [15] 99.6% | [16] 70.7% | [20] 107% | [18] 60.1%

c1ccc(-n2nnnc2-c2cccc3ccccc23)cc1
active: [1] -1.01% | [2] -7.18% | [5] 5.09% | [17] 9.58%
inactive: [3] 36.7% | [4] 19.5% | [6] 22.2% | [7] 31.6% | [8] 18.6% | [9] 56.5% | [10] 23.8% | [11] 54.1% | [12] 39.9% | [13] 28.7% | [14] 13.8% | [15] 52.9% | [20] 32.6% | [19] 20.5%

CN(C)c1nc(-c2ccco2)n2nc(-c3ccco3)cc2n1
inactive: [1] 96.9% | [2] 81.8% | [3] 98.9% | [4] 88.9% | [5] 84.4% | [6] 81.8% | [7] 82.2% | [8] 75.8% | [9] 119% | [10] 122% | [11] 77% | [12] 93.4% | [13] 40.5% | [14] 90.3% | [15] 96.5% | [16] 90.7% | [20] 79.9% | [17] 93% | [19] 73.8%

COc1cccc2c1C(=O)c1c(O)c3c(c(O)c1C2=O)C[C@@](O)(/C(C)=N/NC(=O)c1cccc([N+](=O)[O-])c1)C[C@@H]3OC1CC(N)C(O)C(C)O1 (some centres undefined)
active: [1] -53.7% | [2] -34.2% | [3] -20.8% | [4] -29% | [5] -35% | [6] -100% | [7] -93.9% | [8] -33.3% | [9] -66.7% | [10] -73.6% | [11] -6.35% | [12] -9.27% | [13] -17% | [14] -33.8% | [15] -62.6% | [20] -58.6% | [18] -39%

O=c1[nH]c(=O)n(C2CC(O)C(CO)O2)cc1C(F)(F)F (centres undefined)
active: [10] -17.8% | [17] -30.2% | [19] -24.8%
inactive: [1] 68.7% | [2] 57.6% | [3] 55.6% | [4] 42% | [5] 74.8% | [6] 29.8% | [7] 29.6% | [8] 18.3% | [9] 75.2% | [11] 86.6% | [12] 28.6% | [13] 23.5% | [14] 64.8% | [15] 24.6% | [16] 66.2% | [20] 42.3% | [18] 31.8%

O=C1Nc2ccc(F)cc2/C1=C/c1nc(-c2ccc(F)cc2)n2ccccc12
inactive: [1] 95.6% | [2] 93.6% | [3] 105% | [4] 83.5% | [5] 115% | [6] 103% | [7] 97% | [8] 92.9% | [9] 112% | [10] 132% | [11] 104% | [12] 98.9% | [13] 93.4% | [14] 120% | [15] 94% | [16] 101% | [17] 103% | [19] 52.9%
active: [20] -13.9%
